target: T1, MutS (Salmonella typhimurium, UniProt P0A1Y0 P0A1Y0:1-855); assay: pulldown; homoduplex control precipitated 53 fold less; 5 mM MgCl2, on ice, competitor DNA; settings: tags: none (overproduced from pGW1825); chain copies: 2; label: 32P on DG6R; fully matched homoduplex; second strand (DG5) copied as printed, pairs with DG6R only if read 3'-5' relative to it; dsDNA, one strand shown
T1 sequence: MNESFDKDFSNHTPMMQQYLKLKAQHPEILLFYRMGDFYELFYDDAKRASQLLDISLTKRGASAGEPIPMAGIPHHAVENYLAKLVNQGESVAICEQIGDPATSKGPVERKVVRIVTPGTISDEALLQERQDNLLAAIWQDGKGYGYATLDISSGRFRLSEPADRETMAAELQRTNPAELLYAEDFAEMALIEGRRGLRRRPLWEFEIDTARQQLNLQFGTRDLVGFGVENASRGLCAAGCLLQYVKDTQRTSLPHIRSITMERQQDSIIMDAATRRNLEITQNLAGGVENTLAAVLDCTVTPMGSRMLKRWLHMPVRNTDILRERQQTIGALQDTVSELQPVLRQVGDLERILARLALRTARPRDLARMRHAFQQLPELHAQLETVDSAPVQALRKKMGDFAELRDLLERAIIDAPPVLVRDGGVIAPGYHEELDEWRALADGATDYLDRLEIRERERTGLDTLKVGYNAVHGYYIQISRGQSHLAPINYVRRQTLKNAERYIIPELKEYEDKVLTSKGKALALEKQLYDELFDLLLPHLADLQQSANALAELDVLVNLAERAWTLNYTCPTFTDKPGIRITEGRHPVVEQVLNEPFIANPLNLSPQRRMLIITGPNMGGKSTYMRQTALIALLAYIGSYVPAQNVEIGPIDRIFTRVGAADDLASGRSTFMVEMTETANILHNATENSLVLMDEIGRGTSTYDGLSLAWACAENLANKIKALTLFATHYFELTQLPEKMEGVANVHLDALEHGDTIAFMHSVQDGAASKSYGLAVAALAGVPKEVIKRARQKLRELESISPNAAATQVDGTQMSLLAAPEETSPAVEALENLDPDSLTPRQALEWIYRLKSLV
Experimental: Affinity fractionation of heteroduplex nucleic acid was performed as follows. Two binding reactions were incubated on ice for 30 minutes, one containing heteroduplex nucleic acid and a control containing homoduplex DNA. The heteroduplex reaction contained 14.5 pMol of MutS, 200 fmol of DG-4/6 Het, and 2 ug of competitor nucleic acid in a total volume of 20 ul. The control reaction contained 14.5 pmol of MutS, 200 fmol of DG-5/6 Hom, and 2 ug of competitor nucleic acid in a total volume of 20 ul. After 30 minutes on ice, 5 ul of anti-MutS antibody was added to each binding reaction, and the result was incubated on ice for 60 minutes. 10 ul of Staphylococcus aureus cells that had been washed twice in assay buffer were added to both binding reactions (see McKay, 1981, supra) and the result was incubated on ice for an additional 30 minutes. Both reactions were then spun in a microfuge for 3 minutes at 4° C. and the pellet was washed 8 times in assay buffer.

Row | Sequence | binding signal
1 | GATCCGTCGACCTGCA | 1 fold (reference)

Reference: patent US5750335, “Screening for genetic variation” (Massachusetts Institute of Technology)
